Rows were chosen to be rich in hits. Some 9.3% of all compounds tested hit in one or more screens of this group.
Vaccinia Venus: inhibitors of vaccinia virus (Venus reporter); Vaccinia virus Venus reporter expression, fluorescence; Potency, µM (series often up to 36.5 µM), inactives show at the top dose activity change, negative = inhibition, most hits filed as inhibitors; 330,000 tested, 0.46% active; AID 720580; calls by dose curve; tested in A549 cells; also: potency is read from the fitted curve at half-maximal effect; nearly all actives have a fitted effect of over 30% in size
HCMV inh: inhibitors of human cytomegalovirus; HFF cells, HCMV-luciferase reporter, 72 h; stronger effect = lower value; activity change, negative = inhibition, % at 57.5 µM; 410,000 tested, 4.5% active; AID 1259415; in the data active = activity change below about -60%; inconclusive = no clear call, values can overlap the other calls; inactive = above about -39%
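Screen run at 2 compound doses on HFFs infected with reporter HCMV, MOI 1 PFU/cell. Luciferase activity from cell lysates at 72 h post infection gave inhibition relative to buffer-only and Salinomycin wells.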
HCV inh: HCV inhibition. Huh7.5.1 HCVcc-Cre infection, luciferase reporter, 44 h. Potency, µM (top dose mostly 41.8 µM), for the others: top-dose activity change, negative = inhibition, actives largely listed as inhibitors. 340,000 tested, 3.4% active. AID 651820; also: potency is read from the fitted curve at half-maximal effect
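Luciferase read-out (15 sec integration) after a 15 min room-temperature substrate step quantifies HCVcc-Cre infection. Cells, 1,000 per well, had compound added 4 h post-plating, then virus at ~0.5 moi, and were cultured 44 h.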
FMDV inh: foot and mouth disease virus antiviral activity; FMDV antiviral cell-based qHTS; Potency, µM (series often up to 57.9 µM), for inactives: at the highest dose activity change, negative = inhibition, actives largely listed as inhibitors; 410,000 tested, 1.2% active; AID 1159524; calls by dose curve; tested in HEK293T cells; also: read-out not given here; potency is read from the fitted curve at half-maximal effect; nearly all actives have a fitted effect of over 45% in size
Vaccinia mCherry: inhibitors of vaccinia virus infection (mCherry reporter signal). Vaccinia virus mCherry reporter infection, fluorescence. Potency, µM (titrated, usually from 36.5 µM), for inactives: top-dose activity change, negative = inhibition, hits mostly inhibitors. 310,000 tested, 0.63% active; calls by dose curve; tested in A549 cells; also: potency is read from the fitted curve at half-maximal effect; nearly all actives have a fitted effect of over 35% in size
Sm TGR block: S. mansoni TGR enzyme inhibition; purified TGR, DTNB reduction, TNB absorbance 405 nm; 360,000 tested, 3% active; Potency, µM (top dose mostly 114 µM), inactives show at the highest dose activity change, negative = inhibition, hits mostly inhibitors; Q962Y6; also: potency is read from the fitted curve at half-maximal effect; nearly all actives have a fitted effect of over 60% in size
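TGR 20 nM + NADPH 100 uM (dispensed conc.), cpd preinc 15 min RT; start with NADPH (500 uM addition) then DTNB (15 mM addition). Kinetic TNB absorbance, 405 nm filter. Four-parameter Hill fit across titration.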
* = called active by the depositor; i = inactive; ? = inconclusive; . = no result given; ! = repeats disagree; [ ] = remark or other dose. Unless noted, calls follow the shape of the dose curve; as a rule, active = well fitted curve in the direction sought with a large enough effect; inconclusive = small, poorly fitted or top-dose-only effect, or another doubt; inactive = no such curve, though single readings can be large; an effect the other way counts as inactive or inconclusive. % is scaled to controls: 0 for no effect and ±100 for the full control effect.

SMILES	Vaccinia Venus	HCMV inh	HCV inh	FMDV inh	Vaccinia mCherry	Sm TGR block
COc1nc2ccccc2nc1CCC(=O)O	-2%	-19	10%	-5%	2%	0.1µM*
Cc1ccc(C(=O)Nc2ccc(S(=O)(=O)N3CCC(c4nc5ccccc5s4)CC3)cc2)cc1	?	-7	.	?	?	-11%
Cc1cc(NC(=O)CSc2ccc3nnc(CCNC(=O)c4ccccc4)n3n2)no1	.	-26	15%	-6%	.	3%
Cc1cc(C(=O)c2ccc(Cl)cc2)c(NC(=O)CCl)s1	-20%	-23	?	25µM*	?	-30%
COC(=O)c1cc2oc3ccccc3c2n1Cc1nc(-c2ccc(Cl)cc2)oc1C	3%	4	.	-27%	-18%	2%
O=C(C1CCC(CNS(=O)(=O)c2ccc(Br)s2)CC1)N1CCN(c2ccccc2Cl)CC1 (stereo not given)	-16%	-26	.	?	-22%	3%
Cc1ccc(S(=O)(=O)N/N=C\c2ccc(C)o2)cc1	-2%	13	15%	.	?	35µM*
CCCCC[C@@H](C)N1C[C@H](COCc2ccccc2)Oc2cc(N3CC[C@@H](N(C)C)C3)ccc2S1(=O)=O	-7%	-102*	.	-1%	-13%	.
COc1cc(C2c3cc4c(cc3CC3COC(=O)C32)OCO4)cc(OC)c1OC (stereo not given)	?	1	?	-14%	-21%	.
CCOC(=O)N1CCN(Cc2nc(N)nc(Nc3ccc(Oc4ccccc4)cc3)n2)CC1	?	-11	?	32µM*	.	?
COc1ccc(CN2CCN(C(=O)CCC(=O)Nc3nnc(CC(C)C)s3)CC2)cc1F	.	-65*	?	?	.	-25%
O=C(Nc1ccc2c(c1)CCCN2C(=O)c1cccs1)c1cccc(F)c1	-23%	?	?	3%	-4%	-2%
Cc1ccc(-c2cc(C(=O)NN3CCOCC3)c3cc(Br)ccc3n2)o1	6%	?	1%	-19%	i	10µM*
O=C1c2ccccc2NC(c2cn[nH]c2-c2ccc(Cl)cc2)N1O (stereo not given)	-18%	-39	?	14µM*	?	-18%
Cc1nn(C)c(C(=O)NCc2ccc(Cl)cc2)c1Cl	-19%	-80*	?	?	-24%	3%
COC(=O)CS(=O)(=O)c1nnc([C@H](Cc2ccccc2)NC(=O)OC(C)(C)C)o1	3%	79	?	32µM*	-23%	1.4µM*
COc1ccc(C(NC(C)=O)c2ccc3cccnc3c2O)c(OC)c1 (stereo not given)	?	.	5µM*	0%	.	-6%
CCN(CC(=O)NCc1cccs1)C(=O)c1cc(S(=O)(=O)N2CCCCC2)ccc1Cl	-15%	-25	-29%	0%	i	-5%
S=C(Nc1ccccc1Cl)NC1CC2CCCC(C1)N2C1CC1 (stereo not given)	-12%	-16	-29%	39%	0%	-25%
CCc1cc(SC#N)cc(C)c1N	.	-13	-6%	-16%	.	6%
CCOc1ccc(C(=O)N2CCCCCC2)cc1	?	33	21%	18%	.	-2%
Cc1cccc(N2C(=O)C(Cl)=C(Nc3c(C)n(C)n(-c4ccccc4)c3=O)C2=O)c1C	-7%	?	0%	.	i	8.9µM*
O=C(CSCCO)N1CCc2ccccc21	.	149	12%	-3%	.	-9%
O=C(NCc1ccccc1)c1ccc2c(c1)C(=O)N(Cc1ccncc1)C2=O	-10%	-12	1%	-15%	-14%	5%
COc1ccc(NC(=O)c2ccc(-c3ccc([N+](=O)[O-])cc3)o2)cc1OC	4%	-72*	?	?	-13%	-10%
SMILES	Vaccinia Venus	HCMV inh	HCV inh	FMDV inh	Vaccinia mCherry	Sm TGR block
Cc1ccc2cc(C=C(C#N)C#N)c(N3CCCCC3)nc2c1	-10%	52	?	.	-19%	3.2µM*
C=CC[C@@H](CC(=O)NCCO)C(=O)NC[C@H](OC(=O)[C@@H](CC=C)CC(=O)OC(C)(C)C)c1ccccc1	-12%	-5	2%	-16%	i	.
Cc1ccc(NC(=O)c2cccc(S(=O)(=O)N3CCN(c4ccccc4)CC3)c2)nc1	-11%	-85*	13µM*	-25%	-28%	5%
CN(C)c1ccc(/C=C/c2nccc3ccccc23)cc1	28%	.	.	.	-1%	.
Cc1ccc2nc(N(CCCN(C)C)C(=O)c3ccc(S(=O)(=O)N(C)C)cc3)sc2c1	-1%	32	19%	0%	i	-11%
Nc1ccccc1SC1CC(=O)N(c2ccccc2Cl)C1=O (stereo not given)	-10%	-35	-12%	17%	i	-2%
NC(=S)N/N=C/c1ccc(-c2cc(Cl)cc(Cl)c2)o1	?	?	-10%	-26%	.	?
COc1ccc(N2CC(NC(=O)CCc3ccccc3)CC2=O)cc1OC (stereo not given)	4%	9	.	5%	3%	6%
OC[C@@H]1CN(Cc2ccccc2)C[C@H](n2cnc3c(NCc4ccco4)ncnc32)O1	-6%	-27	.	-14%	i	.
COc1ccc(OC)c(C(=O)NC(CC(N)=O)c2ccc(NCc3ccc(F)c(F)c3)c([N+](=O)[O-])c2)c1 (stereo not given)	-17%	30	-26%	0%	?	1%
COc1ccc(-n2nnnc2/C=C\Nc2ccccc2C(=O)c2ccccc2)cc1	.	1	7.9µM*	2%	.	6%
Cc1cccc(NC(=O)c2cc(Cl)ccc2[N+](=O)[O-])c1	?	-83*	-29%	-10%	6.3µM*	4%
CC(OC(=O)COc1ccccc1)C(=O)NC1CCCC1 (stereo not given)	.	1	8%	-15%	.	22µM*
O=C(CCN1C(=O)/C(=C\c2ccccc2F)SC1=S)N1CCCCC1	.	19	3%	-20%	.	-9%
CCCOc1ccc(C(=O)N/N=C/c2c[nH]c3ccc(Br)cc23)cc1	-16%	-31	13µM*	-11%	-25%	13%
COc1ccc(C2/C(=C(/O)c3ccc(F)cc3)C(=O)C(=O)N2CCCN2CCOCC2)cc1OC (stereo not given)	.	.	8%	0%	.	?
CCC(=O)C1=C(N2CCCC2)CC(C)(C)CC1=O	-8%	29	19%	-18%	.	4%
O=C(NC1CCCCC1)C1COc2ccccc2O1 (stereo not given)	-22%	-18	12%	37%	-19%	28µM*
O=C(O)CCc1ccc(-c2ccc(Cl)cc2)o1	.	-27	13%	27%	.	5µM*
COc1ccc(NC(=O)C(=O)NCC(c2cccnc2)N2CCc3ccccc32)cc1OC (stereo not given)	-14%	11	.	-22%	-26%	9%
O=C(COC(=O)c1n[nH]c2ccccc12)c1cccc(Br)c1	-17%	35	-24%	-21%	i	6%

From PubChem BioAssay
